GLS inh – qHTS for Inhibitors of Glutaminase (GLS) | Glutaminase kidney isoform, mitochondrial (Homo sapiens), O94925 | GLS enzymatic activity, qHTS titration | Potency, µM (series often up to 45.5 µM), hits mostly inhibitors | hit rate 0.21% among 410,000
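Enzyme dispensed in phosphate buffer (45 mM, pH 8.2, 0.02% Tween-20), compounds pinned in, then 1 mM L-glutamine solution and the glutamate oxidase–HRP–Amplex Red mix added; fluorescence read immediately and again after 30 min at room temperature.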
GLP1R inv ag – qHTS of GLP-1 Receptor Inverse Agonists (Inhibition Mode); Glucagon-like peptide 1 receptor (Homo sapiens), P43220; HEK293 GLP-1R CRE-luciferase, luminescence, 24 h; GLP-1R form is constitutively active; Potency, µM (top dose mostly 38.3 µM), usual class: inhibitors; hit rate 1.6% among 410,000; further: nearly all actives have a fitted effect of over 55% in size
Target sequence (P43220 whole entry, looked up): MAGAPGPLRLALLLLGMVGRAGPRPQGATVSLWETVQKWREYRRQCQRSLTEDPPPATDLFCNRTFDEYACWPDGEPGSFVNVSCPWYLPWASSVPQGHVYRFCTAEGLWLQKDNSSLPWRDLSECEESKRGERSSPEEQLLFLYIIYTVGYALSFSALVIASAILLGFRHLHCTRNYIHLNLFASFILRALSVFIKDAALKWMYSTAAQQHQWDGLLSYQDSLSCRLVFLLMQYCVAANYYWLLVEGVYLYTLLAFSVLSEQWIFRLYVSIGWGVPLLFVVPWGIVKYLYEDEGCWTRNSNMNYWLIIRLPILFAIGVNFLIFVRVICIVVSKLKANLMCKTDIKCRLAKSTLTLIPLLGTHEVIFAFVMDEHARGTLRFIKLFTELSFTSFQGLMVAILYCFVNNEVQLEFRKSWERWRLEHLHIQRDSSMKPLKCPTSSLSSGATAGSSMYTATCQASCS
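Inverse agonism was detected as reduced cAMP-driven luciferase luminescence after 24 h compound treatment. The cells were HEK293 clones expressing constitutively active human GLP-1R with the reporter. Reporter-only and GPR119 cell lines served as counterscreen controls.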
PTHR1 agonist – qHTS for PTHR1 Agonists: Primary Screen; Parathyroid hormone/parathyroid hormone-related peptide receptor (Homo sapiens), Q03431; Potency, µM (titrated, usually from 115 µM), usual class: activators; hit rate 0.075% among 410,000; HEK293 GP2 PTHR1 cells, GloSensor cAMP luminescence, 1 h; further: nearly all actives have a fitted effect of over 55% in size
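HEK-293-derived GP2 cells expressing PTHR1 and a GloSensor cAMP reporter, 3,000/well, plated overnight, given luciferin plus IBMX (each 0.5 mM as added) for 1 h at 37 °C, then compound for 1 h at 37 °C. Luminescence was read after 15 min at room temperature.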
Glioma ERSR ind – qHTS for Inducers of the Endoplasmic Reticulum Stress Response (ERSR) in Human Glioma: qHTS | U87-MG GRP78 promoter luciferase reporter, 16 h | Potency, µM, actives largely listed as activators | hit rate 0.02% among 420,000 | AID 602332, 2012; further: series mostly up to about 76 µM; nearly all actives have a fitted effect of over 35% in size
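Stably transfected U87-MG human glioma cells carrying a GRP78-based luminescent sensor were seeded at 1000 cells/well, pin-dosed with compounds and incubated 16 h. Luciferase reagent was then added, and end-point luminescence was read after 10 min at room temperature.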
ALOX12 inh – Primary qHTS assay for inhibitors of human arachidonate 12S-lipoxygenase (ALOX12): Round 2 | hit rate 1.1% among 580,000 | AID 1671190, 2021 | purified 12hLO, xylenol orange hydroperoxide absorbance | Potency, µM (doses to about 108 µM), most hits filed as inhibitors | Polyunsaturated fatty acid lipoxygenase ALOX12 (Homo sapiens), P18054
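Hydroperoxide product was detected by ferrous iron/xylenol orange as the 573 to 405 nm absorbance ratio. Arachidonic acid at 40 uM (final) was turned over for 30 min at room temperature by 150 nM human 12hLO, pH 7.0 Hepes buffer, after 15 min compound preincubation.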
GLP-1R agonist – qHTS of GLP-1 Receptor Agonists; Glucagon-like peptide 1 receptor (Homo sapiens), P43220; HEK293 GLP-1R CRE-luciferase, luminescence, 4-6 h; cells express a hypersensitive GLP-1R form; Potency, µM (series often up to 45.6 µM), actives largely listed as activators; hit rate 0.007% among 380,000; AID 624172, 2012
Hits are given with their value; i = inactive; ? = inconclusive; nt = no result shown; ! = repeats disagree; [ ] = another dose, or the depositor's remark. In the library only some 2.3% were active in any assay of this set; here they are far more common. The call rests on the fitted dose curve; in most records, active means well fitted curve in the direction sought with a large enough effect; inconclusive means small, poorly fitted or top-dose-only effect, or another doubt; inactive means no such curve, though single readings can be large; an effect the other way counts as inactive or inconclusive.

SMILES | GLS inh | GLP1R inv ag | PTHR1 agonist | Glioma ERSR ind | ALOX12 inh | GLP-1R agonist
CCOC(=O)c1sc(Nc2ccccc2)nc1C | i | ? | i | i | ? | i
N#Cc1ccc(C(=O)NC(c2cccs2)C2CCCC2)cc1 (configuration not stated) | nt | nt | nt | nt | i | nt
CCN1CCN(c2ncc3c(n2)CCN(Cc2ccc(OC(C)C)cc2)C3)CC1 | i | 10µM | i | i | i | nt
CC(=O)C1=C(O)C(=O)N(Cc2ccccc2)C1c1ccc(Br)cc1 (configuration not stated) | i | i | i | i | 11µM | i
Cc1cc(Cl)c2[nH]ncc2n1 | nt | nt | nt | nt | i | nt
O=C(O)c1ccccc1C(=O)OCCCC(F)(F)C(F)(F)F | nt | nt | nt | nt | i | nt
COc1cc(CNCCc2c[nH]c3ccccc23)ccc1OCc1ccccc1F | i | 7.94µM | i | i | i | i
CC(=O)NC1(C)CCN(Cc2cccc(Nc3ccccc3)c2)C1 (configuration not stated) | nt | nt | nt | nt | i | nt
O=C(Nc1nnc(CCc2ccccc2)s1)c1cc(=O)[nH]c2ccccc12 | nt | nt | nt | nt | i | nt
S=C(Nc1cccc(Br)c1)c1ccccc1 | i | 13µM | i | i | i | i
CN(C(=S)NC(=O)c1ccccc1Br)C1CCCCC1 | i | 10µM | i | i | i | i
CCc1cccc(NC(=S)N(CCC(C)C)C(C)c2cccs2)c1 (configuration not stated) | nt | nt | nt | nt | 40µM | nt
CCN(CC)S(=O)(=O)c1cc(C(=O)OCc2nc3ccccc3nc2C)ccc1C | nt | nt | nt | nt | i | nt
COc1cc(/C=N/Nc2cccc(C)c2)cc(Br)c1O | i | ? | i | i | 2.8µM | i
C=CS(=O)(=O)N(Cc1ccc(Cl)c(Cl)c1)C[C@@H](O)CO | i | 6.3µM | i | i | nt | i
COC(=O)[C@@H]1Cc2c([nH]c3ccccc23)[C@H]2C[C@@H](NCCCn3ccnc3)C[C@@H](c3cccc(Cl)c3)N21 | nt | nt | nt | nt | i | nt
CN1c2ccc([N+](=O)[O-])cc2N(C)C1(C)c1ccccc1 (configuration not stated) | i | ? | i | i | i | i
CC(=O)Nc1ccc(C23CC4CC(CC(C4)C2)C3)cc1 | i | i | i | i | i | i
COCCCNC(=O)c1ccccc1-c1ncc(-c2ccccc2F)o1 | nt | nt | nt | nt | i | nt
CCOC(=O)c1cc(NC(=O)c2cccc(-c3cc4ccccc4oc3=O)c2)ccc1N1CCOCC1 | nt | nt | nt | nt | 8.9µM | nt
O=c1[nH]c(/C=C2\C=Nc3ccccc32)c(O)n1Cc1ccccc1F | 7.9µM | i | i | i | ? | i
COc1ccc2c(=O)c(Oc3ccc(C)cc3)c(C(F)(F)F)oc2c1 | nt | nt | nt | nt | i | nt
COC(=O)c1[nH]c2ccc(C)cc2c1NC(=O)CN1CCN(c2ccccc2)CC1 | i | 10µM | i | i | i | i
CC(C)c1ccccc1NC(=O)/C=C/c1cccs1 | nt | nt | nt | nt | i | nt
Cc1ccc2nc(Nc3nc(C(C)C)cc(=O)[nH]3)nc(C)c2c1 | nt | nt | nt | nt | i | nt
SMILES | GLS inh | GLP1R inv ag | PTHR1 agonist | Glioma ERSR ind | ALOX12 inh | GLP-1R agonist
COc1nc2ccccc2nc1N1CCC(C(=O)Nc2ccc(Cl)cc2)CC1 | nt | nt | nt | nt | i | nt
N#C/C(=C/c1ccc(Cl)cc1)C(=O)OCC(=O)N1CCCCC1 | nt | nt | nt | nt | i | nt
O=C(N/N=C/c1cc([N+](=O)[O-])cc([N+](=O)[O-])c1O)/C(=C\c1cccs1)NC(=O)c1ccccc1 | i | i | i | i | 16µM | i
COc1ccc(NC(=O)CN(C)CC(=O)Nc2cccc(F)c2)cc1Cl | i | 10µM | i | i | i | i
O=Cc1cc(Cl)c(O)c(Cl)c1 | nt | nt | nt | nt | i | nt
CC(C1CC2CCC1C2)n1c(-c2cccs2)n[nH]c1=S (configuration not stated) | i | 5µM | i | i | 45µM | i
COc1ccc(C/C(C)=N/NC(=S)Nc2ccccc2)cc1 | i | ? | i | i | ? | i
Cc1nn(C)cc1CN(C)Cc1cn(C)nc1-c1ccc(C2CCCCC2)cc1 | nt | nt | nt | nt | i | nt
Cc1ccc(Cc2c[nH]c(=S)s2)cc1 | i | i | i | i | 35.5µM | i
S=c1[nH]nc(-c2ccc(Br)o2)n1Cc1ccccc1 | i | ? | i | i | 1.58µM | i
Nc1c(C(=O)NC2CC2)sc2nc3c(c(-c4ccco4)c12)CC/C3=C/c1ccco1 | 1.8µM | i | i | i | nt | i
CC1CCCN(c2ncnc3c2cnn3-c2ccc(F)cc2)C1 (configuration not stated) | i | 8.91µM | i | i | i | nt
CN(C(=O)COC(=O)c1ccccc1Nc1ccccc1)c1c(N)n(Cc2ccccc2)c(=O)[nH]c1=O | i | ? | i | i | ? | i
C/C(=N\NC(=O)c1nnn(-c2nonc2N)c1-c1cccs1)c1ccc(O)cc1 | i | 7.9µM | i | i | i | i
COc1cccc(C(=O)N2CCCC(c3noc(COc4ccccc4)n3)C2)c1 (configuration not stated) | nt | nt | nt | nt | i | nt
CCCN1CCN(c2ncnc3sc(C(=O)Nc4ccc(OC(F)(F)F)cc4)c(C)c23)CC1 | i | 10µM | i | i | ? | nt
COc1ccc(CNC(C)=O)cc1 | nt | nt | nt | nt | i | nt
CCOC(=O)c1sc(Nc2ccccc2)nc1C(F)(F)F | nt | nt | nt | nt | 39.8µM | nt
O=C(N[C@@H]1CN(Cc2ccc(F)cc2Cl)C[C@H]1CO)C1CC1 | nt | nt | nt | nt | i | nt
Cc1cc(SCC(=O)c2ccc(O)c(O)c2)nc2ccccc12 | ? | i | i | i | 6.3µM | i
Cc1cc(C)c2nc(N3CCC(C(=O)NCCCN4CCCCC4)CC3)sc2c1 | i | 3.2µM | i | i | i | i
O=C(CSc1nc(-c2ccccc2)cc(=O)[nH]1)Nc1ccc(Cl)c(Cl)c1 | nt | nt | nt | nt | i | nt
O=C(Nc1ccc(C(=O)N2CCN(c3ccc(Cl)cc3)CC2)cc1)c1nsc2ccccc12 | i | 6.3µM | i | i | i | nt
CN(C)CC(C#N)C(O)c1ccccc1 (configuration not stated) | nt | nt | nt | nt | i | nt
Cc1ccc(NNS(=O)(=O)c2ccc(C)cc2)cc1 | ? | i | i | i | 2.8µM | i
Cc1ccc(OCC(O)CNC2CCCC2)c(C)c1 (configuration not stated) | i | ? | i | i | i | i
COc1ccc(S(=O)(=O)N2CCc3ccccc32)cc1C(=O)N1CCN(C=O)CC1 | i | i | i | i | i | i

Screening results: PubChem BioAssay, National Center for Advancing Translational Sciences (NCATS)
